# Assay outcomes deposited in PubChem BioAssay by National Center for Advancing Translational Sciences (NCATS).
# The list is not random: actives were taken first. Their share in the collection is about 21%.
# AMA1 RON2 block – qHTS for Inhibitors of AMA1-RON; Towards Development of Antimalarial Drug Lead: Primary Screen | AlphaScreen AMA1-biotinylated RON2 peptide binding | Potency, µM (titrated, usually from 58.2 µM), inactives show at the highest dose activity change, negative = inhibition, hits mostly inhibitors | Plasmodium falciparum AMA1 (3D7) - RON2 peptide interaction | AID 720542, 2013 | 0.2% of 360,000 active;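 note: potency is the fitted concentration of half-maximal effect; 0% = vehicle wells and -100% = peptide control; nearly all actives have a fitted effect of over 45% in size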
#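 AMA1 (3D7) with his tag at 25 nM final met compounds first, then biotinylated RON2 peptide at 25 nM; detection used donor plus acceptor beads, 10 µg/mL apiece, read by AlphaScreen after 30 min at room temperature.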
# HCV inh – qHTS Assay for Inhibitors of Hepatitis C Virus (HCV) | Huh7.5.1 HCVcc-Cre infection, luciferase reporter, 44 h | Potency, µM (series often up to 41.8 µM), for the others: top-dose activity change, negative = inhibition, most hits filed as inhibitors | 3.4% of 340,000 active; note: potency is the fitted concentration of half-maximal effect; % is set by controls: 0 for no effect and ±100 for the full control effect
#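 Seed cells (1,000/well) for 4 h; treat with compound and infect with HCVcc-Cre, moi about 0.5. Incubate 44 h, then detect luciferase activity.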
# Cycloheximide cs – Cycloheximide Counterscreen for Small Molecule Inhibitors of Shiga Toxin; cell reporter, cycloheximide protein synthesis inhibition counterscreen; max response, %; 12% of 300,000 active; in the data active = max response mostly above about 13%, no sharp cut-off; inactive = mostly below about 14%; note: read at 38.3 µM for the half of the compounds with a filed dose; 0% is about no effect
# Shiga toxin inh – A qHTS for Small Molecule Inhibitors of Shiga Toxin | 9.2% of 290,000 active | inhibition, % at 38.7 µM | Vero cells, Shiga toxin protein synthesis inhibition reporter | AID 2315, 2010; in the data active = inhibition mostly above about 28%, no sharp cut-off; inactive = mostly below about 43%; note: 0% is about no effect
# Pf growth 48h – Primary qHTS for delayed death inhibitors of the malarial parasite plastid, 48 hour incubation; P. falciparum luciferase growth in erythrocytes, 48 h; Potency, µM (doses to about 28.7 µM), for inactives: top-dose activity change, negative = inhibition, usual class: inhibitors; 5.9% of 310,000 active; note: potency is the fitted concentration of half-maximal effect; % is set by controls: 0 for no effect and ±100 for the full control effect
#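 Parasite viability was followed by luminescence of a genomically integrated firefly luciferase. Cultures held 0.1% parasitemia at 2% hematocrit (final), incubated under 5% CO2 at 37 C.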
# Pf growth 96h – Primary qHTS for delayed death inhibitors of the malarial parasite plastid, 96 hour incubation | AID 504834, 2011 | 6.9% of 320,000 active | P. falciparum luciferase reporter growth, 96 h | Potency, µM (doses to about 28.7 µM), without a hit: at the highest dose activity change, negative = inhibition, actives largely listed as inhibitors; note: potency is the fitted concentration of half-maximal effect; % is set by controls: 0 for no effect and ±100 for the full control effect
#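 Readout is luminescence from an integrated firefly luciferase in P. falciparum. Red cells, 2% hematocrit and 0.05% parasitemia final, were cultured with compound through two parasite generations (96 hours) at 37 C, 5% CO2.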
# Active calls of the source: *; ? = inconclusive; . = no result shown. Unless noted, calls come from the whole dose curve; as a rule, active = well fitted curve in the direction sought with a large enough effect; inconclusive = small, poorly fitted or top-dose-only effect, or another doubt; inactive = no such curve, though single readings can be large; an effect the other way counts as inactive or inconclusive.
SMILES,AMA1 RON2 block,HCV inh,Cycloheximide cs,Shiga toxin inh,Pf growth 48h,Pf growth 96h
Cc1cc(NC(=O)OC(C)(C)C)c(-n2nnnc2C(C(=O)c2ccccc2)N2CCOCC2)cc1C (stereo unspecified),17%,.,.,.,.,.
CCn1cc(S(=O)(=O)NCc2ccc3c(c2)OCO3)cn1,6%,16%,-1,-9,22%,12µM*
Cc1cc(Cl)ccc1OCC(=O)OCC(=O)Nc1cccnc1Cl,-4%,13%,.,.,-14%,9%
CC1(C(=O)NC2CCc3ccccc32)CCN1CCc1ccccc1 (stereo unspecified),-7%,.,.,.,.,.
CCOC(=O)C1(C)CCN1C(=O)c1csnn1 (stereo unspecified),-2%,.,.,.,.,.
FC(F)(F)c1ccc(CN2C[C@@H]3C(c4ccc(Cl)nc4)C4(c5ccccc5)CC3(C4)[C@H]2c2ccccc2)cc1 (stereo partly specified),-2%,-6%,-3,-7,12µM*,?
COc1ccc2c(c1)OC(c1ccccc1)(C(F)(F)F)NC2=O (stereo unspecified),6%,19%,-4,10,2.9µM*,?
O=C1/C(=C\c2ccccc2)C2OCC=C3CN4CCC56c7ccccc7N1C5C2C3CC46 (stereo unspecified),-6%,12%,-3,-5,2.3µM*,2.6µM*
Clc1ccc2c(N/N=C/c3cccc(Br)c3)ccnc2c1,-1%,?,11,43,0.59µM*,0.33µM*
Cn1c(CO)cnc1SCc1c(Cl)cccc1Cl,-4%,-9%,2,-11,16%,?
Cc1ccc(N2C(=O)N3[C@H]4c5ccccc5OC[C@@H]4[C@@H](c4ccccc4)[C@@]3(C)C2=O)cc1,7%,?,-2,-2,?,8.3µM*
C/C(=C(/CCO)SS/C(CCO)=C(\C)N(C=O)Cc1cnc(C)nc1N)N(C=O)Cc1cnc(C)nc1N,.,.,.,.,-7%,?
COCCNC(=O)c1ccc2c(=O)n(CCCN3CCCC3=O)c(=S)[nH]c2c1,-5%,17%,-1,-1,?,?
CCOC(=O)C1CCN(C(=O)C2CCN(c3nc4ccc(OC)cc4s3)CC2)CC1,-12%,?,-4,29,?,10µM*
Cc1nc(N/N=C/c2cccc(F)c2)cc(N2CCOCC2)n1,-26%,?,2,-3,?,9.3µM*
NC(=O)c1nsc(C(=O)N(CC(=O)NCc2ccccc2)c2ccc(F)cc2)c1N,-10%,0%,-4,11,7%,?
COc1cc(CNC2CCCCCCC2)c(Br)cc1OCCO,9%,?,-2,-6,?,?
O=C(Nc1nc2ccccc2n1CCN1CCOCC1)c1cn(-c2ccccc2)nc1-c1ccccc1,29%,10µM*,7,-12,10µM*,?
CSc1cccc(CNC(=O)C2CCC(=O)N(CCc3ccccc3)C2)c1 (stereo unspecified),18%,.,.,.,.,.
O=C1CCN(CCc2ccccc2)CCN1[C@H](CSc1ccccc1)c1ccccc1,?,?,15*,13,?,?
CCc1nnc(NC(=O)CSc2ncnc3c2cnn3-c2ccc(OC)cc2)s1,16%,-12%,-1,-9,57%,0.0037µM*
c1cncc(-c2csc(-c3cccnc3)n2)c1,-3%,-16%,9,27,30%,18%
CN(C)c1ccc(-c2cc(NC=O)c3ncc(-c4ccc(F)c(Cl)c4)n3c2)cc1,-7%,.,.,.,.,.
O=C(CSc1nc2c(c(C(F)(F)F)n1)CCc1ccccc1-2)NCc1ccccc1,2%,-5%,3,17,-11%,21%
CC[C@@H](C)[C@@H](C(=O)N1CCN(C(=O)OC(C)(C)C)CC1)n1cc(CCCCNC(=O)OC(C)(C)C)nn1,-3%,?,2,-6,?,?
CCC(C)NCCC(=O)Nc1ccc(Cl)c(S(=O)(=O)Nc2ccc(Cl)cc2)c1 (stereo unspecified),-10%,?,-2,12,10µM*,9.3µM*
CCCCCCCC/C=C\CCCCCCCCCCCC(=O)O,.,.,4,-7,.,.
Cc1csc2c(N3CCN(C(=O)Nc4ccc(OC(F)(F)F)cc4)CC3)ncnc12,-28%,?,-1,-1,1.5µM*,?
